Screening data as filed in PubChem.
RecA intein inh: Mtb RecA intein splicing inhibition; cell-free RecA intein splicing, fluorescence; hit rate 0.75% among 290,000; P9WHJ3; inhibition, % (test concentration not listed); in the data active = inhibition above about 30%; inconclusive = no clear call, values can overlap the other calls;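 also: 0% = vehicle wells and 100% = reference inhibitor control wells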
Target sequence (P9WHJ3 whole entry, looked up): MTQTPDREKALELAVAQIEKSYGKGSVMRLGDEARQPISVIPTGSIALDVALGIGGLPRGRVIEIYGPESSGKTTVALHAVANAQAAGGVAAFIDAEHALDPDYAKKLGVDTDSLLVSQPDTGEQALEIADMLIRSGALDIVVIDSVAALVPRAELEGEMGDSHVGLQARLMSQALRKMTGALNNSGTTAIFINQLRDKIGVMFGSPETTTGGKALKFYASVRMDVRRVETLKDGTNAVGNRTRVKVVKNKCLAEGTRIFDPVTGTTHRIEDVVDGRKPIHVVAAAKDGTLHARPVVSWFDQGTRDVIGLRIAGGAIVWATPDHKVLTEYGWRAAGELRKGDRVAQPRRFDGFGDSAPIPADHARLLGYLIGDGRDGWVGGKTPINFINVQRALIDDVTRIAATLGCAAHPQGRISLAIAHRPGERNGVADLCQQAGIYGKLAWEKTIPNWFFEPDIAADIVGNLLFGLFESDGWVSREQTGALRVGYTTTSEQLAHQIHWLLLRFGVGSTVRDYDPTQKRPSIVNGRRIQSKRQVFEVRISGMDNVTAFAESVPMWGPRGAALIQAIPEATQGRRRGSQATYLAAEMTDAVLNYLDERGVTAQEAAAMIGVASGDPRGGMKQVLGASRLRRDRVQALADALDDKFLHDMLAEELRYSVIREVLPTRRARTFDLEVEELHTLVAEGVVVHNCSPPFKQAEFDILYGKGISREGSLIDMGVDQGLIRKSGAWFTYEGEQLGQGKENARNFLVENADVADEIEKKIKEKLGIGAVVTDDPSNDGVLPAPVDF
Mtb hypoxia inh: inhibitors of hypoxia-regulated fluorescent reporter in Mycobacterium tuberculosis. hit rate 0.1% among 300,000. fluorescence inhibition, % (concentration not given with the values). M. tuberculosis hypoxia-regulated fluorescent reporter, fluorescence; in the data active = fluorescence inhibition mostly above about 23%, no sharp cut-off; inactive = mostly below about 17%
Mtb betalactam: beta-lactam sensitization of Mtb H37Rv; M. tuberculosis H37Rv growth with meropenem, percent inhibition; inhibition, % at 25 µM; hit rate 0.27% among 330,000; AID 434955; call rule not given here;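 also: growth measured after seven days incubation then overnight dye step; 0% = bacteria only wells and 100% = bacteria with antibiotic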
CCHF vOTU inh-1: blocks the CCHF virus ovarian tumor domain protease | CCHFV vOTU protease, Pep-AMC fluorescence | inhibition, % at 11.5 µM | hit rate 0.55% among 370,000 | AID 651958; also: 0% = vehicle wells with enzyme and 100% = no enzyme wells
PfHsp40 yeast: rescue of PfHsp40-mediated yeast toxicity; AID 504582; S. cerevisiae expressing PfHsp40, growth rescue, ATP luminescence; growth rescue, % at 12.5 µM; hit rate 0.68% among 340,000; in the data active = growth rescue above about 28%, passing the limit was not always enough; inconclusive = no clear call, values can overlap the other calls;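 also: yeast W303a lacking pdr1 and pdr3 grown in galactose medium; growth measured after three days at 30 °C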
CCHF vOTU inh-2: confirmation of CCHF virus vOTU protease inhibitors. shares compounds with CCHF vOTU inh-1. Recombinant CCHFV vOTU, Pep-AMC fluorescence. inhibition, % at 11.5 µM. hit rate 17% among 1,900. AID 686976
* = called active by the depositor; u = inconclusive; x = no result shown. In the library only some 1.7% were active in any assay of this set; here they are far more common. Rule as the data show it, unless noted: active = inhibition above about 30%; inactive = the rest.

SMILES | RecA intein inh | Mtb hypoxia inh | Mtb betalactam | CCHF vOTU inh-1 | PfHsp40 yeast | CCHF vOTU inh-2
Cc1ccc(NP(=O)(c2ccc(N(C)C)cc2NC(=O)c2cccs2)N2CCOCC2)cc1Cl (stereo unspecified) | 1 | 7 | 16 | 30* | 0 | -25
CCC1=C(OC(=O)N(CC)CC)N2C(=O)OC(=NCCOC)[C@]2(Cc2ccccc2)C2C1=CCC1C(=O)N(CC)C(=O)C12 (stereo partly specified) | x | 11 | x | x | x | x
CCCCCCCCN1C(=O)[C@@H](CC(=O)N2CCN(C(=O)C3CC3)CC2)C[C@@]2(C(=O)OC)C1=C[C@H](C(C)(C)C)O[C@@H]2C | x | x | x | 38* | x | 29
CN(CC(=O)Nc1ccc(F)cc1)C(=O)C1CCN(S(=O)(=O)c2ccc3c(c2)OCCO3)CC1 | 4 | 4 | -1 | 34* | 0 | -16
Cc1ccccc1N=C1c2ccccc2C(=O)C1[N+](=O)[O-] (stereo unspecified) | 1 | 5 | 16 | 34* | 0 | 7
Fc1ccc(-c2nnc(Cc3ccc(Cl)cc3)o2)cc1 | 3 | x | 7 | 30* | 2 | -15
C[C@]12CCC3c4ccc(O)cc4CCC3C1CC(O)C2OC1OC(C(=O)O)C(O)C(O)C1O (stereo partly specified) | x | -4 | x | x | x | x
CCC(C)Sc1cc(-c2nc3ccccn3c2NC2CCCCC2)ccc1OC (stereo unspecified) | 14 | 6 | 100 | -5 | u | x
O=C(Nc1cccc(Cl)c1)Nc1ccnc(-c2cccnc2)n1 | 5 | -4 | 12 | 32* | 1 | -20
CC(=O)c1ccccc1NC(=O)COC(=O)c1ccccc1NC(=O)c1ccccc1 | x | 9 | 2 | -9 | 7 | x
CC(=O)Nc1ccc(NC2=CC(=NS(=O)(=O)c3cccs3)c3ccccc3C2=O)cc1 | x | 8 | x | x | x | x
CCC(Sc1nc2ccsc2c(=O)n1Cc1ccc(C(=O)O)cc1)C(=O)Nc1ccc(C)c(Cl)c1 (stereo unspecified) | 0 | -3 | 3 | 31* | 0 | 8
CCN1/C(=C/c2ccc3cc(C)ccc3[n+]2CC)Sc2ccccc21 | 4 | x | 100 | 31* | 3 | 2
CCOC(=O)Nc1sc(NS(=O)(=O)c2ccc(C)cc2)nc1C | 6 | 3 | 9 | 30* | -1 | -10
O=[N+]([O-])c1ccc(OCCOCCOc2ccc([N+](=O)[O-])cc2)cc1 | -2 | 2 | 0 | -11 | 0 | x
CC(C)(O)c1ccc2c(c1)CCC1C(C)(C(=O)O)CCCC21C (stereo unspecified) | x | x | -1 | -5 | 0 | x
Cc1ccc(C2(c3ccc(C)cc3)CC2C(=O)Nc2ccc([N+](=O)[O-])cc2O)cc1 (stereo unspecified) | 16 | 1 | 98 | 34* | 273* | -5
COc1cc(CNC(=O)Nc2nc(C(N)Cc3ccc(C(F)(F)F)cc3)cs2)cc(OC)c1OC (stereo unspecified) | x | x | x | 31* | x | -19
O=C(OCc1ccc(F)cc1)c1ccc2c(c1)-c1ccccc1C2=O | -2 | 4 | 36 | -2 | 1 | x
CCOc1ccc(NC(=O)CN(C)C(=O)c2ccc(C)o2)cc1OCC | -1 | 6 | -2 | 32* | 0 | -23
CCc1[nH]nc2c1C1(CCN(C(=O)OCc3ccccc3)CC1)C(C#N)=C(N)O2 | 28 | 11 | -5 | 0 | -1 | x
COCCn1c(-c2ccc(Cl)cc2)cnc1SCC(=O)NCCc1ccc(OC)c(OC)c1 | 2 | 13 | 2 | 30* | 0 | -16
CC(=O)c1c(C)[nH]c(C(=O)OCC(=O)Nc2ccc([N+](=O)[O-])cc2Cl)c1C | 2 | 6 | -2 | -4 | -1 | x
O=C(Nc1cc(S(=O)(=O)N2CCOCC2)ccc1O)c1ccc(NS(=O)(=O)c2ccc(Cl)s2)cc1 | -3 | 8 | 3 | 8 | 2 | x
CC(=O)CC(O)CC(=O)C1OC(=O)CCCCCCCc2ccccc21 (stereo unspecified) | x | 18 | x | x | x | x
SMILES | RecA intein inh | Mtb hypoxia inh | Mtb betalactam | CCHF vOTU inh-1 | PfHsp40 yeast | CCHF vOTU inh-2
CCC(Cc1ccccc1)=NNC(=O)CCn1nnc2ccccc21 | x | -2 | x | x | x | x
C=CCn1c2ccccc2c2nnc(SCCN3CCCCC3)nc21 | -1 | 9 | 70 | -4 | 1 | x
COc1cc([N+](=O)[O-])c2nc(C=NNC(N)=S)ccc2c1 | x | x | x | 17 | -1 | x
COc1ccc(C2CC(=O)C=C(c3cccc(OCc4ccccc4)c3)C2)cc1 (stereo unspecified) | x | 4 | x | x | x | x
O=C1Cc2ccccc2C(=O)N1Cc1cccc(Cl)c1 | 1 | 9 | 1 | 64* | -2 | 54*
Cc1[nH]n(-c2ccccc2)c(=O)c1C=NN1CCOCC1 | x | 16 | x | x | x | x
Cc1cc(C(=O)NN)c(C)o1 | -1 | 7 | -1 | 5 | 1 | x
COC(=O)C1CN(Cc2ccc(F)cc2)CCS(=O)(=O)N1Cc1cn(Cc2ccc(F)cc2)nn1 (stereo unspecified) | x | x | x | 30* | x | -10
COCCCNc1c2c3c(cccc3[nH]c1=O)C(=O)c1ccccc1-2 | x | -40 | -1 | 32* | -1 | 1
CC(C)CCNC(=O)c1c(N)n(Cc2ccc3c(c2)OCO3)c2nc3ccccc3nc12 | -4 | 4 | 32 | 54* | 0 | -14
COc1ccc(C(=O)N2CCCC(Nc3ccc(F)cc3)C2)cc1F (stereo unspecified) | 1 | 12 | u | -2 | 0 | x
O=C(O)c1cccc(-c2ccc(C=NNC(=O)C3COc4ccccc4O3)o2)c1 (stereo unspecified) | x | -7 | x | x | x | x
CC(=NNc1cc(N2CCOCC2)ncn1)c1ccc(O)cc1 | x | 4 | x | x | x | x
Cc1ccc(S(=O)(=O)N/N=C2/CC(c3ccccc3)Oc3ccccc32)cc1[N+](=O)[O-] (stereo unspecified) | 5 | x | 18 | 38* | 1 | 10
O=C1NC[C@H](Cc2ccccc2)N(C[C@@H]2CCCN2C[C@H](Cc2ccccc2)N2C[C@H](Cc3ccccc3)N(CC3CCCCC3)C(=O)C2=O)C1=O | x | x | x | 30* | x | 3
C#Cc1ccc(C2C=C(C(=O)Nc3ccccc3)OC(OCc3ccc(CO)cc3)C2)cc1 (stereo unspecified) | x | 0 | x | x | x | x
CN(C1=C(N2CCCCC2)C(=O)c2ccccc2C1=O)c1ccccc1 | 25 | 14 | 7 | 41* | 0 | -3
Cc1ccc(C)c(-n2c3nc(=O)[nH]c(=O)c-3cc3cc([N+](=O)[O-])ccc32)c1 | x | 7 | -4 | 79* | -1 | 4
CCOC(=O)C1=CN(Cc2cccc(I)c2)S(=O)(=O)N(C)C1C (stereo unspecified) | x | -14 | x | 8 | 1 | x
COC1=C(Nc2ccc(C)cc2)C(=O)c2ccccc2C1=O | 5 | 4 | 7 | 55* | 2 | -9
Cc1nc(N2CCC(C)CC2)c2c(C)c(C(=O)Nc3cccc(C(F)(F)F)c3)sc2n1 | 6 | 9 | 14 | -6 | -1 | x
